We go through 39 sequences from the supplement of paper PMC6555819.

The subject of the assay is PPARg DBDmut IVT, anti-PPARg (DBD mutation: PPARg1 K132A/R137A, NR concentration 270 nM). The experiment in a line: PBM binding z-score (relative to random genomic background probes); higher = stronger binding; sequences stand for … in GC…GCGATTGACAGCGTAGAATGAAGG
The procedure, abridged: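 For binding z-scores, the reference was random background probes on custom Agilent 4×180K protein-binding microarrays. These arrays were incubated 1 h with ligand-free nuclear receptor dimers in PBS pH 7.4, 2% milk, 0.02% Triton X-100, 1 mM DTT, 0.2 mg/mL BSA and 0.4 mg/ml salmon testes DNA. Fluorescence was scanned after antibody detection of each partner (one per run) and regression-normalized.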
AGTCGAAGTTCACTAGGTAACGTAAGATTCAGCT gave a PBM binding z-score of 0.81.
For GCTAGTTGGTCCGTAAAAGGTCACACACCGGTCG the value was 0.195; for CGAACTAGGTCAGAACAGGACAGTGAAGGATGAT, 0.744.
Next, CGAAATAGGTCAGAACAGGACAGTGAAGGATGAT: 1.69; TAGCCTAGGTCATTCTGGGGCCAGTATAGAAAGC: 0.242; ATACCAAGGTGATCGTGACGTCGTTGATACTAAC: 0.866.
CGTCCAAGGTCAAGGTTAGTGAAAGAGACTCGAA came in with a PBM binding z-score of 0.146.
The sequence TCGAGTAGGTTAGTCGGGGGATTCAGCCAACATA registered a PBM binding z-score of 5.11.
GCTCGGAGGGCAAGGTCAGAGCTTTGTCCGTAGA registered a PBM binding z-score of -1.43.
CCGAGTAGGTTATGGGGCATTCATGCAACGGTGA had a PBM binding z-score of 0.00847.
For ACTAGCAGTCCAAGGGTCACTCAAGATTAGTCCG, the PBM binding z-score was -0.0845.
Sequence ATCGAAAGGTCCTGAGGTGAGTATACAGAAAGGC had a PBM binding z-score of 0.602.
As to AGTCAAAGTTCACTTGGTAACGTAAGATTCAGCT, the PBM binding z-score amounted to 0.299.
On to TCTAGCACGCCAGAGGGTCACTCAAGAGGTACGG, for which the PBM binding z-score is -0.824.
CCAACTAGGTCAAGGTCAAAGTCGGTTTGTGCCA showed a PBM binding z-score of 1.36.
The sequence TCAGACAGGTGAAGGTAACACAGGTACGCAGTCG yielded a PBM binding z-score of 0.0418.
For TTACCAAGGTGAGCTGAGGTCGTCGATCCAACTC the value was -0.875.
With TCATATAGGTAAATGCTAGGTGAGAGTCCGATCT, the PBM binding z-score stood at 0.825.
On to TCTTGTAGATTAAAGGTTAAGAAAGCCGAAGCCT, for which the PBM binding z-score came to 0.455.
In turn, TCAGACAGGTGCAGGTAACTCAGGTACGCAGTCG returned a PBM binding z-score of -0.576.
Sequence CGTCAAAGTTCAACTAAAGTAACGTAAAGCACGC showed a PBM binding z-score of 1.46.
As to AATACAGGGTCACTAGGCCAGACTAGGTACGAAT, the PBM binding z-score is 1.09.
In the case of TTACCATGGTGAGCTGAGGTCGTTGATCCAACTC, the PBM binding z-score was -0.449.
Sequence CAGCCTAGGTCAGGGCCAGTAAAGGAGGAACGTT displayed a PBM binding z-score of -1.14.
Next, TCTTGTAGATCAATAGAGTTTAAGAAAGTGCGCT: 0.852; TCGAGGAGGTTACCAATGGGGCATTCAGCTTTCT: -0.775.
In the case of CGTCCAAGGTCAGAGATGTCAGTGAATGCCGAGT, the PBM binding z-score is -0.744.
CACACTAGGTCACGAAAGGTCAAAGTCGAATGAC yielded a PBM binding z-score of 1.95.
Next, GATACAGGGTCAGCTAGAGGCAAGAGTATGGAAA: -0.265.
In the case of CGAACTAGGTCACAACAGGACAGTGAAGGATGAT, the PBM binding z-score came out at 1.05.
ATATGTAGGTTTAGGGTCATTCAGGTTGGTTCGC displayed a PBM binding z-score of 1.25.
On to CCGACTGGGGCAAGGTTAGCATAACGCACAGCCA, for which the PBM binding z-score is -0.288.
Turning to CGTCCAAGGTCATCGGAGGTCAGTGAAGACAGAT, the PBM binding z-score worked out at 1.08.
For TCTCGGAGGACACGAAAGGTCAGAGTTCGACATC the value was -0.696.
CCTACTGGCCCACGAAAGGTCATTGATTCAGTGA displayed a PBM binding z-score of -1.14.
Take TCATATAGGTAAAGGCGAAAGTCGAACGATATGA: the PBM binding z-score came out at 0.996.
With CAAACTAGGTCAGAGAGGTCAAAGTCCGTGCGTA, the PBM binding z-score turned out to be 0.373.
TAGCCTAGGTCAGATCGGGCCAGTATCCGCTATA showed a PBM binding z-score of -1.24.
The sequence CTCGAAAGGCCGGTTGAGGTGAGTATACGGATAA showed a PBM binding z-score of -0.528.
